Assay [1] in a line: small molecules captured by biotinylated probe aFSTL3 – biochemical, small-molecule microarray, fluorescence 635/667, stem cell growth factor project, primary screen (AID 1064).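 Also: measures binding of the biotinylated anti-FSTL3 antibody to printed compounds.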 As to conditions: higher = more signal.
Assay [2] in a line: binders from COS7 lysate, DM2A8 probe, primary screen, torsin A project, cell lysate, small-molecule microarray, fluorescence 635/667 (AID 1065). As to conditions: higher = more signal, COS7 lysate expressing mutant human TOR1A.
A short description of assay [3]: small molecules captured by biotinylated probe aFGF2 – biochemical, small-molecule microarray, fluorescence 635/667, stem cell growth factor project, primary screen (AID 1067).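 Also: measures binding of biotinylated aFGF2 protein to printed compounds on slides; z-score merges feature fluorescence and signal-to-noise across triplicate slides.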 As to conditions: higher = more signal.
The nature of assay [4]: small molecules captured by biotinylated probe aFGF10 – biochemical, small-molecule microarray, fluorescence 635/667, stem cell growth factor project, primary screen (AID 1071).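 Also: score merges 667 nm spot intensity and signal to noise from triplicate slides.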 As to conditions: higher = more signal.
Assay [5] deals with Neurogenic locus notch homolog protein 2 (Homo sapiens) (UniProt Q04721). Briefly: small molecules binding Notch2 protein – biochemical, small-molecule microarray, 635 nm fluorescence, stem cell growth factors, primary screen (AID 1073). As to conditions: higher = more signal.
In assay [6] the target is Pro-neuregulin-1, membrane-bound isoform (Homo sapiens) (UniProt Q02297). Briefly: small molecules binding neuregulin-1 protein – biochemical, small-molecule microarray, fluorescence 635/667, psychiatric disease protein project, primary screen (AID 1075).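 Also: score combines 667 nm spot fluorescence with signal to noise.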 As to conditions: NRG1 binding, 635 nm fluorescence, higher = more signal.
Assay [7] deals with Neuregulin-1 EGF-like domain. Briefly: small molecules binding NRG1 EGF domain – biochemical, small-molecule microarray, 635 nm fluorescence, primary screen (AID 1081).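 Also: binding of the protein to compounds printed on small-molecule microarray slides.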 As to conditions: higher = more signal.
Assay [8] in a line: FRG1 expression reporter modulators in myotubes – cell-based, C2C12 myotubes, firefly/Renilla luciferase, luminescence, FRG1 inhibition for FSHD, primary screen (AID 1084). As to conditions: FRG1 promoter luciferase, higher = more signal, called active from +8 up or from −8 down.
A short description of assay [9]: small molecules captured by biotinylated probe aFST – biochemical, small-molecule microarray, fluorescence 635/667, stem cell growth factor project, primary screen (AID 1086).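 Also: score merges 667 nm fluorescence with signal-to-noise of each printed compound spot.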 As to conditions: higher = more signal.
Assay [10] in a line: binders of probe aHhip on microarray, primary screen, stem cell growth factor project, biochemical, small-molecule microarray, fluorescence 635/667 (AID 1087).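 Also: score merges spot fluorescence at 667nm with spot signal to noise ratio.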 The settings on record: higher = more signal.
Assay [11] has as its system PRMT1 (protein arginine N-methyltransferase 1). Briefly: small molecules binding arginine methyltransferase PRMT1 – biochemical, small-molecule microarray, 635 nm fluorescence, primary screen (AID 1088).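 Also: binding of Prmt1 protein to compounds spotted on small-molecule microarray slides.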 The settings on record: higher = more signal.
The nature of assay [12]: growth effects on S. cerevisiae YJM789 – YJM789 clinical isolate, OD600, 24 h, basal, primary screen (AID 1089).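 Also: growth of clinical yeast isolate S. cerevisiae YJM 789 seeded 1000 cells per well; test concentration not given here.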 The settings on record: higher = more signal, called active from +8 up or from −8 down.
The nature of assay [13]: S. pombe growth modifiers, basal conditions – strain 972, OD600, 24 h, no modulator, primary screen (AID 1090).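 Also: basal condition with compound alone and no growth modifier present; test concentration not given here.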 As to conditions: S. pombe 972 growth, higher = more signal, called active from +8 up or from −8 down.
Assay [14] is described as follows: budding yeast growth modifiers under rapamycin – strain BY4716, OD600, 96 h, primary screen (AID 1091). Also: test concentration not given here. The settings on record: S. cerevisiae BY4716 + rapamycin, higher = more signal, called active from +8 up or from −8 down.
In assay [15] the target is Torsin-1A-interacting protein 2 (Homo sapiens) (UniProt Q8NFQ8). Put plainly: small molecules binding lysate-expressed LULL1 – cell lysate, human LULL1 lysate, 635/667 nm fluorescence, primary screen (AID 1092).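 Also: probe is lysate of COS7 cells overexpressing human LULL1; score merges per-feature 667 nm fluorescence with signal-to-noise.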 As to conditions: small-molecule microarray, hLULL1 lysate binding, 635 nm fluorescence; higher = more signal.
A short description of assay [16]: optical density change of DRC41 E. coli – strain DRC41, OD650, 24 h, E. coli filamentation project, primary screen (AID 1093).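 Also: MC1000 strain lacking acrAB efflux and sulA so SOS filamentation is blocked; test concentration not given here.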 The settings on record: E. coli DRC41 growth, higher = more signal, called active from +8 up or from −8 down.
Assay [17] in a line: probe aLefty2 binding to arrayed compounds – biochemical, biotinylated probe, 635/667 nm fluorescence, primary screen (AID 1094).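 Also: score merges spot fluorescence near 667 nm with spot signal-to-noise ratio.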 As to conditions: small-molecule microarray, higher = more signal.
In assay [18] the test system is Noggin (protein binding on small-molecule microarray). Briefly: small molecules binding Noggin protein – biochemical, 635/667 nm fluorescence, primary screen (AID 1095).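 Also: score merges 667 nm feature fluorescence with signal to noise over triplicate slides.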 As to conditions: 635 nm fluorescence, higher = more signal.
The target of assay [19] is Neurogenic locus notch homolog protein 3 (Homo sapiens) (UniProt Q9UM47). Put plainly: small molecules binding NOTCH3 protein – biochemical, 635/667 nm fluorescence, primary screen (AID 1096). The settings on record: small-molecule microarray, 635 nm fluorescence, higher = more signal.
Assay [20] is described as follows: probe aEGFR binding to arrayed compounds – biochemical, biotinylated probe, 635/667 nm fluorescence, primary screen (AID 1097).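 Also: probe is a biotinylated anti-EGFR antibody binding compounds printed on slides; score combines fluorescence near 667 nm and signal to noise of each spot.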 As to conditions: small-molecule microarray, higher = more signal.

Structures are written as SMILES. The source made the active and inactive calls.

Chain of Neurogenic locus notch homolog protein 3 (Homo sapiens) (Q9UM47 whole entry, looked up): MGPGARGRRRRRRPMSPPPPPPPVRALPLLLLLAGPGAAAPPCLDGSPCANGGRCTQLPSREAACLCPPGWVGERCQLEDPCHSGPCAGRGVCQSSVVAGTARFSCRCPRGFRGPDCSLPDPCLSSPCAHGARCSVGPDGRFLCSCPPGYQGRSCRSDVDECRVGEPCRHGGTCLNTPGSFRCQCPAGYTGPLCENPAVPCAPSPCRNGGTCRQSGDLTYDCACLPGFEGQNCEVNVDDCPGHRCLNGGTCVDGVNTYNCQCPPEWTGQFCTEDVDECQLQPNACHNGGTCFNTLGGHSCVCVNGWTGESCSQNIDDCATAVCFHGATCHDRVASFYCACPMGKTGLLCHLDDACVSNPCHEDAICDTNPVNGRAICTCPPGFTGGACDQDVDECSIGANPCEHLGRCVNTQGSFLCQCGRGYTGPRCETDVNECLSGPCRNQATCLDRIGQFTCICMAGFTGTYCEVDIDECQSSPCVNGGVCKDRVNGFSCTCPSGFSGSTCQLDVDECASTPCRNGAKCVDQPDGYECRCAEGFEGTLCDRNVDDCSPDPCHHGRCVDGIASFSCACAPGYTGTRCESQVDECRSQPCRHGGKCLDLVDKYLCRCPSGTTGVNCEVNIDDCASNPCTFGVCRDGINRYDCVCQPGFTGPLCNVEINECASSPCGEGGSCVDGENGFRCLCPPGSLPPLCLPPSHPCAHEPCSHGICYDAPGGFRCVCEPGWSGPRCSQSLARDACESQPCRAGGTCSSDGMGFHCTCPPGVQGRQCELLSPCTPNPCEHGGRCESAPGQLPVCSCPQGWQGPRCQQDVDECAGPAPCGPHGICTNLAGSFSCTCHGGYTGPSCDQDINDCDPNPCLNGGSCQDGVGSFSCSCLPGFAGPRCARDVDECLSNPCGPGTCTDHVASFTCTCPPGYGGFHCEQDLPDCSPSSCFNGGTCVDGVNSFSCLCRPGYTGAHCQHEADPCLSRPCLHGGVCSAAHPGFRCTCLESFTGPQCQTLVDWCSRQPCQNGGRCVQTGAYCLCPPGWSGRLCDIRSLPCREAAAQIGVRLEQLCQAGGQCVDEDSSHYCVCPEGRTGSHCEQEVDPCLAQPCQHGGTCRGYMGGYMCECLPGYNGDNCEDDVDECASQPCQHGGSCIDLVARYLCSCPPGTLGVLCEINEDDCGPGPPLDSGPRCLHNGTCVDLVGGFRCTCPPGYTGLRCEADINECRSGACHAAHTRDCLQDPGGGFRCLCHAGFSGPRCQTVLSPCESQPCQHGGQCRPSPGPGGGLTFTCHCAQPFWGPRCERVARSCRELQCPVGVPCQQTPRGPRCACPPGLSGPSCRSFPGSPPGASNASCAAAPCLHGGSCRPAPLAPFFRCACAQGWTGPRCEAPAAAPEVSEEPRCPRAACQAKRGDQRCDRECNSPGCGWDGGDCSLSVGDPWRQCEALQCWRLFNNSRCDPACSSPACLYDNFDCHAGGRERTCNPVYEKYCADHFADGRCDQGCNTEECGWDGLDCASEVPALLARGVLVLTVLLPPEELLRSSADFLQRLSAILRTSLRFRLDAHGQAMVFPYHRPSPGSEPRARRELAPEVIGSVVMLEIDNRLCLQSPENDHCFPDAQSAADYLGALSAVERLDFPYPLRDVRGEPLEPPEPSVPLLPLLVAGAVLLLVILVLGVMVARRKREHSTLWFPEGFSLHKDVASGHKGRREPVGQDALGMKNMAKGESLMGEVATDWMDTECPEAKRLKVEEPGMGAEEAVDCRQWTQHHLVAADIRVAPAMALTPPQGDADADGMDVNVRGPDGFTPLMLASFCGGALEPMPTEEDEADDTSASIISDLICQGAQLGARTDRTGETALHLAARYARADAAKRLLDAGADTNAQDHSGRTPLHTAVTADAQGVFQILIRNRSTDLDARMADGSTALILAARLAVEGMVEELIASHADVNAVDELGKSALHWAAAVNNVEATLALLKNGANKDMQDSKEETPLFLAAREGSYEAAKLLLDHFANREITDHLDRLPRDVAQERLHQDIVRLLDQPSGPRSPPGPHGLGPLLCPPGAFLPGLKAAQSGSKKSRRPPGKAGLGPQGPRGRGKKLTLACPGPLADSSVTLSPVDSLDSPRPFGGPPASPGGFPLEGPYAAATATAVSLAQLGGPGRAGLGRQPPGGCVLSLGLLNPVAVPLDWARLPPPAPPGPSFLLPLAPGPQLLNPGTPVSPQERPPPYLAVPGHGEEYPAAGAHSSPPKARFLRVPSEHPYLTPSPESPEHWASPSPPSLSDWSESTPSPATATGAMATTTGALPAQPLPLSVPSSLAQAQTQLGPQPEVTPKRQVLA
Chain of Pro-neuregulin-1, membrane-bound isoform (Homo sapiens) (Q02297 whole entry, looked up, the tested form may be a part, canonical isoform): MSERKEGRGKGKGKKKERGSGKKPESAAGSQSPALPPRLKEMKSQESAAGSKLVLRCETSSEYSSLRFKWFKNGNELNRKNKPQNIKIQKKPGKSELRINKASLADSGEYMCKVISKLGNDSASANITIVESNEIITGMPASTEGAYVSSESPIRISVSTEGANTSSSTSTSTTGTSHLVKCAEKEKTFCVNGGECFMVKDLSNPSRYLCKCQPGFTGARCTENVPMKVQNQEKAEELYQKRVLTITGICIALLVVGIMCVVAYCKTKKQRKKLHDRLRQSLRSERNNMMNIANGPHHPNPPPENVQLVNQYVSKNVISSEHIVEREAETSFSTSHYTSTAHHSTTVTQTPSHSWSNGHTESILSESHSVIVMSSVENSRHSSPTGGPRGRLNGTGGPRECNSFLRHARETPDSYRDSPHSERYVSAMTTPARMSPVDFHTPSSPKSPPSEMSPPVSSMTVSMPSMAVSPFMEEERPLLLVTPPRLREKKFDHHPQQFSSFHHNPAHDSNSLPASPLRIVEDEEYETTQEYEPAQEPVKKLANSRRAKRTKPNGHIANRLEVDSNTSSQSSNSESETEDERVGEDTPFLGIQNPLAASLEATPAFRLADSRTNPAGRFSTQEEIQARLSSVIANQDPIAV
Chain of Torsin-1A-interacting protein 2 (Homo sapiens) (Q8NFQ8 whole entry, looked up): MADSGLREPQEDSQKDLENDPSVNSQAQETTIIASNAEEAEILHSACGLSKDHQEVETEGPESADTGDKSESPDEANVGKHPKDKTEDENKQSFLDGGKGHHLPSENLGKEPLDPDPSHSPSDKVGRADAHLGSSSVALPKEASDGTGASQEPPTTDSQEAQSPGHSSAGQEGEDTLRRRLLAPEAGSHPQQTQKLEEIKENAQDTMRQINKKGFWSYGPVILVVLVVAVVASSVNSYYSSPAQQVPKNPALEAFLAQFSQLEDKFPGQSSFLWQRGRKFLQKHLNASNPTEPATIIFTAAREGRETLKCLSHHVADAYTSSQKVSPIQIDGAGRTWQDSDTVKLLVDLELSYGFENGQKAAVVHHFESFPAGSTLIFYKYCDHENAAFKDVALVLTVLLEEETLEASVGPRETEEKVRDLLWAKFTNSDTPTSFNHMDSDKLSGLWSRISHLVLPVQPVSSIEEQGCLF

As for `CC(C)(C)OC(=O)CC[C@@]1(C(=O)NCc2ccccc2)N=C(c2ccc(OCCCO)cc2)O[C@@H]1c1ccccc1N=[N+]=[N-]`, the composite z-score in assay [1] turned out to be 0.418; in [2], 0.559; in assay [3], 0.246; in assay [4] it was 0.885; in [5], 1.64; in assay [6], 1.75. Moreover, the composite z-score in assay [7] was 0.968; in [9], 1.13; in [10], 0.0115; in assay [11] it was 1.56; in assay [15], 3.25; in [17], 0.372. For the same molecule, the figures for the composite z-score in [18], in assay [19] and in assay [20] were 0.878, 1.05 and 0.224, respectively. The z-score in [8] is 1.16 (inactive); in assay [12], 0.704 (inactive); in assay [13], 0.501 (inactive); in assay [14], 3.64 (inactive); in assay [16], 0.516 (inactive).

On to `C=C(COC)C(=O)CC[C@@H](OC(=O)c1cccnc1)c1ccc(OCCO)cc1`, for which the composite z-score in [1] is 0.193; in [2], 0.112; in assay [3], -0.172; in assay [4] it was 0.182; in [5], 1.02; in [6], 0.403. In addition, the composite z-score in assay [7] is 1.49; in assay [9], 0.343; in assay [10], -0.0237; in [11], 1.2; in [15] it was 0.204; in assay [17], 0.0047. The composite z-score in assay [18] was 0.992; in [19] it was 0.431; in [20], 0.167. The z-score in [8] was -1.32 (inactive); in assay [12] it was -10.9 (active); in assay [13] it was -20.4 (active); in assay [14] it was -3.62 (inactive); in [16] it was -0.653 (inactive).

With `COc1ccc([Si](C)(C)[C@@H]2[C@@H](CC(=O)N3Cc4ccccc4C[C@H]3CO)O[C@]3(C(=O)N(Cc4cccc(N5C(=O)c6cccc7cccc5c67)c4)c4ccccc43)[C@H]2C)cc1`, the composite z-score in assay [1] is -0.345; in assay [2] it was 0.822; in [3] it was -0.0111; in assay [4], 0.659; in [5], 0.973; in assay [6] it was 0.828. Moreover, the composite z-score in [7] is 1.04; in [9], 0.593; in assay [10], 0.0505; in [11], 1.56; in assay [15], 1.6; in [17] it was -0.0144. Also, the composite z-score in assay [18] came to 1.08; in [19], 1.09; in assay [20], 0.0276. Also, the z-score in assay [8] was -1.51 (inactive); in assay [12] it was -0.258 (inactive); in [13], 0.93 (inactive); in assay [14] it was 2.43 (inactive); in assay [16], -0.342 (inactive).

As to `C=CC[C@@]1(C(=O)N2CCOCC2)N=C(c2ccc(OCCCO)cc2)O[C@@H]1c1ccccc1CN=[N+]=[N-]`, the composite z-score was -0.0448 in assay [1]; 0.326 in [2]; 0.141 in [3]; 1.01 in assay [4]; 1.62 in [5]; 1.53 in assay [6]. Besides, the composite z-score in assay [7] turned out to be 1.15; in assay [9], 1.17; in assay [10], 0.0722; in [11] it was 1.56; in [15] it was 3.28; in [17] it was 0.691. Also, the composite z-score in [18] is 0.355; in [19] it was 1.09; in assay [20], 0.776. Also, the z-score in [8] was -1.21 (inactive); in assay [12], 0.0366 (inactive); in [13], 0.472 (inactive); in assay [14], -0.74 (inactive); in assay [16], 0.0893 (inactive).

For `C=CCC(OC(C)=O)[C@@H]1[C@@H](N(Cc2cccc3ccccc23)C(=O)c2cccc3ccccc23)c2cc(OCCCO)ccc2N1C(=O)c1ccc(-c2ccccc2)cc1` (stereo not given in full), the composite z-score in assay [1] was -0.0699; in assay [2], 0.103; in assay [3], -0.105; in assay [4] it was 0.0552; in assay [5] it was -0.603; in [6], 0.523. Also, the composite z-score in [7] is -0.825; in assay [9], 0.234; in assay [10], 0.607; in [11], 0.159; in [15] it was 0.465; in [17], -0.027. The composite z-score is 0.163 in [18], -0.287 in assay [19] and -0.0104 in assay [20]. In addition, the z-score in assay [8] is -1.66 (inactive); in [12], -0.551 (inactive); in assay [13], 0.169 (inactive); in [14], -0.725 (inactive); in [16], -0.61 (inactive).

The values above are taken from PubChem BioAssay.
